Measured values taken from article PMC4552634, “A New Set of Chemical Starting Points with Plasmodium falciparum Transmission-Blocking Potential for Antimalarial Drug Discovery” (PLoS ONE, 2015).
Hit rate of the full screen: of about 13,000 compounds, about 3,200 (25%) showed an effect of 50% or more. The list shows a part of the results.

The compounds below were run on P. falciparum stage V gametocytes. Conditions: 48 h, 5 µM; inhibitor.
Set-up: BacTiter-Glo ATP luminescence viability of purified stage V gametocytes in 384-well plates, per cent inhibition versus DMSO

Compound | % Inhibition [%]
CCCCCC(C)(C)NC[C@@H](O)[C@H](Cc1ccccc1)NC(=O)c1cc(NCC)cc(N2CCCC2=O)c1 [TCMDC-138912] | 10.89
Nc1nccc2ccc(-c3ccc(OCc4ccccc4)cc3)cc12 [TCMDC-133423] | 12.93
Cc1[nH]c(C)c(-c2ccc(-c3ccc(F)cc3)cc2)c(=O)c1Cl [TCMDC-137408] | -2.511
CN(CCCCNC(=O)c1cc2ccccc2[nH]1)C1CC2(CCN(C(=O)OC(C)(C)C)CC2)c2ccccc21 (stereo not drawn) [TCMDC-132884] | 36.87
CC(C)N1CCC(N(Cc2ccc(-c3ccc(C(F)(F)F)cc3)cc2)C(=O)CCCn2c(CCc3cccc(F)c3F)nc(=O)c3ccccc32)CC1 [TCMDC-141316] | 88.07
CC(=NNC(=S)NC(c1ccccc1)c1ccccc1)c1ccccn1 [TCMDC-137894] | -31.88
O=C(Nc1ccc(Br)c(Cl)c1)c1cc([N+](=O)[O-])cc2cn[nH]c12 [TCMDC-123693] | 77.61
COc1nc(-n2ccc(=N)cc2)nc2ccccc12 [TCMDC-131303] | 8.489
O=C(c1ccc(Cl)cc1Cl)N1CCCC(C(F)(F)F)C1 (centres unmarked) [TCMDC-123721] | 22.72
Cc1ccc2nc(-c3ccccc3)cc(NN=Cc3cccnc3)c2c1 [TCMDC-142053] | -1.228
O=C(Nc1ccc(OC2CCN(Cc3ccccc3)CC2)c(Cl)c1)c1ccco1 [TCMDC-133966] | 63.08
O=C(Nc1ccc2c(c1)CCC2)c1ccc(N2CCN(c3ccncc3)CC2)cn1 [TCMDC-135155] | 0.5792
O=C(/C=C/c1ccc(Cl)c(Cl)c1)NCCCCN1CCCN(C(=O)Nc2ccc(F)c(Cl)c2)CC1 [TCMDC-135931] | -30.88
O=C(NC1CCC(CCN2Cc3ccc(Br)cc3C2)CC1)c1cccc(-c2cccnc2)c1 (centres unmarked) [TCMDC-139603] | 36.86
CCCCc1nc2nc(N)nc(N)c2cc1CCC [TCMDC-137499] | 32.62
O=C(/C=C/c1ccc(Cl)c(Cl)c1)Nc1cccc(CN2CCC(c3c[nH]c4ccccc34)CC2)c1 [TCMDC-139600] | 0.6115

Compound | % Inhibition [%]
C/C=C1\CN2CC[C@H]1C[C@@H]2[C@@H](O)c1ccnc2ccc(O)cc12 [TCMDC-138273] | 7.487
O=C(NCc1ccc(Cl)c(Cl)c1)c1ccc(-c2nc3cc(F)c(F)cc3[nH]2)cc1 [TCMDC-140460] | 62.28
COc1ccc(-c2cnn3ccc(Nc4cc(OC)c(OC)c(OC)c4)nc23)cc1OC [TCMDC-134383] | 101
c1ccc2cc3c(NCCN4CCOCC4)ccnc3cc2c1 [TCMDC-125814] | -3.95
FC(F)(F)c1ccc(NC(=S)N2CCC(CN3CCC(c4c[nH]c5ccccc45)CC3)CC2)cc1 [TCMDC-140191] | 5.954
CN(c1ccccc1C(=O)Nc1cc(Cl)ccc1Oc1ccccc1)S(=O)(=O)c1ccccc1 [TCMDC-124364] | 33.71
O=C(/C=C/c1ccc(F)cc1)NC1CCC(CCN2CCc3ccccc3CC2)CC1 (centres unmarked) [TCMDC-139451] | -36.35
Cc1cccc(C)c1OC(=O)CSc1nnc(-c2ccccc2O)o1 [TCMDC-125733] | -18.5
CC(=O)c1cccc(Nc2nc3c(C#N)c(OCc4cc(Cl)cc(Cl)c4)ccc3[nH]2)c1 [TCMDC-133766] | -0.7844
CC(C)(C)c1ccc(Cc2cccc3nc(N)nc(N)c23)cc1 [TCMDC-137821] | -51.22
CC=CC(=O)N1CCN(c2nccc(-c3ccc(C(C)(C)C)cc3)n2)CC1 [TCMDC-124777] | 7.647
O=C(NCCCN1CCC(NC(=O)c2ccc(-c3cccnc3)cc2)CC1)c1ccc(Cl)c(Cl)c1 [TCMDC-133357] | 16.57
COc1ccc(O)c(C(=O)c2cnc3c(c2)c(-c2ccc(F)cc2)c(C#N)c(=O)n3C)c1 [TCMDC-124509] | -11.41
CC(CCCCCC(=O)Nc1ccc(CC(C)NCCc2cccc(Cl)c2)cc1)NCCc1cccc(Cl)c1 (centres unmarked) [TCMDC-139800] | 109.3
CCCCCCCN1CC[C@@H](CCCc2ccnc3ccc(OCC4CCCNC4)cc23)[C@@H](CC)C1 (some centres unmarked) [TCMDC-139816] | 113
O=S(=O)(NCCN1CCCC1)c1ccc(-c2ccc(CNCc3ccsc3)cc2)s1 [TCMDC-132285] | 78.64
